Bioassay records: PubChem BioAssay, several laboratories
CSC inhib: blocks cancer stem cells; AID 2717; cancer stem cell-like cells viability, luminescence; 300,000 tested, 1.1% active; inhibition, % at 7.5 µM; in the data active = inhibition above about 75%; tested in HMLE shEcad cells
MPTP block: permeability transition pore inhibition. isolated mouse mitochondria, Ca2+ swelling absorbance, 30 min. inhibition, % at 10 µM. 360,000 tested, 1.4% active;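 active = inhibition of 50% or more, scaled per plate between neutral and stimulator controls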;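 also: 0% = DMSO wells given calcium and 100% = 1 mM EGTA wells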
Mdm2-MdmX inh: disrupts the human Mdm2-MdmX interaction. inhibition, % at 8 µM. SaOS-2 split-luciferase Mdm2/MdmX complementation, luminescence. 330,000 tested, 3% active. O15151+Q00987;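 active = inhibition of at least 50% at 8 µM in the primary screen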
Target sequence (O15151 whole entry, looked up): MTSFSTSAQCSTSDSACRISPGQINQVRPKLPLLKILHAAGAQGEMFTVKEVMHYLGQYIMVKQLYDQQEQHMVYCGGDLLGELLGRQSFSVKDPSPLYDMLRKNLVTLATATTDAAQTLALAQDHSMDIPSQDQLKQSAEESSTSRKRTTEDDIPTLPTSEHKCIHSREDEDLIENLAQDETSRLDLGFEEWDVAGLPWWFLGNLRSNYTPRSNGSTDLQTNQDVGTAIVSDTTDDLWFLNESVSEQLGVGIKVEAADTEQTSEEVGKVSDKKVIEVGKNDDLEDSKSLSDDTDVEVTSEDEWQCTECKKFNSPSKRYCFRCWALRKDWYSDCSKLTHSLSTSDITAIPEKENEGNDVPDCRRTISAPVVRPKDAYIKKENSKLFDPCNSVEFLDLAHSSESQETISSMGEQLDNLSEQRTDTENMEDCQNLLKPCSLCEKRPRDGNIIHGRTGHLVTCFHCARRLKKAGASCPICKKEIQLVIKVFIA
Target sequence (Q00987 whole entry, looked up): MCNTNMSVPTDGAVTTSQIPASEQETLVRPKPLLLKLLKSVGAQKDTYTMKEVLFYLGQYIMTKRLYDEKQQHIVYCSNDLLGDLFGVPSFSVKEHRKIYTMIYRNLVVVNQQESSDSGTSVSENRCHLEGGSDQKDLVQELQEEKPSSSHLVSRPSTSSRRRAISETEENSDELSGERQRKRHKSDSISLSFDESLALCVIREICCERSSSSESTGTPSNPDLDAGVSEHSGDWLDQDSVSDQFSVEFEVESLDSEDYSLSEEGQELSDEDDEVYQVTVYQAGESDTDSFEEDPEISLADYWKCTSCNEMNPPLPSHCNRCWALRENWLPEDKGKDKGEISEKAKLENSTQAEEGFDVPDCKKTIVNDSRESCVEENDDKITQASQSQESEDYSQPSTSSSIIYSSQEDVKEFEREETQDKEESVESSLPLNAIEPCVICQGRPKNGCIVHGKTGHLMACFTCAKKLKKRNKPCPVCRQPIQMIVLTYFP
SKKanGAS inh: blocks kanamycin growth of S. pyogenes SKKanGAS strain; AID 1662; 300,000 tested, 1.3% active; BacTiter-Glo, 6 h; inhibition, % at 7.5 µM;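 active = mean replicate score, as percent of positive control median, at least 50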;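 also: strain carries kanamycin resistance gene driven by streptokinase promoter and grows in 40 µg/ml kanamycin; loss of luminescence reflects streptokinase promoter inhibition or plain growth inhibition; 0% = median of DMSO wells and 100% = positive control at its reference dose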
GRIN3A LBD mod: modulates the human NR3A ligand-binding domain; NR3A LBD differential scanning fluorimetry, Tm shift; 0% = protein alone, 100% = glycine-bound protein; Tm shift relative to glycine control, % at 25 µM; 340,000 tested, 2.5% active; AID 1259313;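 active = melting temperature shift of at least 10% of the positive control shift, at one fixed dose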
Beta cell apopt: blocks beta cell apoptosis. protection from apoptosis, % (test concentration not listed). INS-1E cytokine-induced death, ATP luminescence, 48 h; percent of positive-control rescue, neutral wells zero. AID 435005. 300,000 tested, 0.8% active;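 active = Every replicate reaches about 75%, or at least half do and their mean reaches it too, limit read from the data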;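 also: 0% = cytokine-treated negative control wells and 100% = positive control rescue; higher means more ATP so stronger rescue from cytokine killing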
Mdm2-MdmX conf: confirmation of human Mdm2/MdmX interaction inhibitors. shares compounds with Mdm2-MdmX inh. Mdm2-MdmX binding, luminescent assay. inhibition, % at 8 µM. 10,000 tested, 55% active. AID 489028; in the data active = inhibition above about 40%
FLuc counter: inhibits full-length luciferase, flagging false Mdm2/MdmX hits; AID 504607; 6,200 tested, 77% active; inhibition, % at 8 µM; shares compounds with Mdm2-MdmX inh; SaOS-2 full-length luciferase counterscreen, luminescence;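 active = mean inhibition at 8 µM reaching about 37%, which flags the compound as non-specific, limit read from the data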;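 also: p53-null SaOS-2 cells with luciferase driven by a doxycycline-inducible promoter; compound on cells about two nights before reading with doxycycline added after day one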
Starred values were filed as active, the others as inactive. Rows were chosen to be rich in hits. Some 6.9% of all compounds tested hit in one or more screens of this group.

For CN1CCC(C)(C(=O)Nc2cccc(Oc3ccccc3)c2)C1 (centres undefined) the results were MPTP block 0.
For Cc1cc2c(cc1C)C(c1ccccc1OC(C)C)CC(=O)N2 (centres undefined) the results were CSC inhib 96*, MPTP block 0, Mdm2-MdmX inh 57*, SKKanGAS inh 6, GRIN3A LBD mod 0, Beta cell apopt 41, Mdm2-MdmX conf 55* and FLuc counter 43*.
`Cc1cc(NC(=O)CSc2nc3cc(Cl)ccc3c(=O)n2C(C)C)no1` gave MPTP block -1, Mdm2-MdmX inh 56*, GRIN3A LBD mod 3 and Mdm2-MdmX conf 20.
COc1cc(CNCCc2ccc(S(N)(=O)=O)cc2)ccc1OCC(=O)NC1CCCCC1 was read as CSC inhib -5, MPTP block -2, Mdm2-MdmX inh 23, SKKanGAS inh -3, GRIN3A LBD mod 1 and Beta cell apopt -7.
Screening COc1ccc(/C=C2/SC(=O)N(CCC(=O)Nc3ccc(C)cc3)C2=O)cc1OC returned CSC inhib 31, Mdm2-MdmX inh 30, SKKanGAS inh 1 and Beta cell apopt 37.
For CC1=C(C(=O)N(C(C)C)C(C)C)CC(CC(=O)NCCN2CCOCC2)C(=O)N1Cc1ccccc1 (centres undefined) the results were MPTP block 1.
CCCCN(C(C)=O)c1c(CC)nc2ccc(C(=O)NCCc3ccccn3)cn12 was read as MPTP block 1.
O=C(N/N=C/c1cc(Cl)ccc1O)c1ccccc1Br was read as CSC inhib 21, MPTP block 11, Mdm2-MdmX inh 54*, SKKanGAS inh inconclusive, GRIN3A LBD mod -8, Beta cell apopt 110*, Mdm2-MdmX conf 58* and FLuc counter 44*.
For Cc1ccc(C(=O)OCC(=O)Nc2cccc(S(=O)(=O)N3CCCCC3)c2)s1 the results were MPTP block -1.
`CC(C)C[C@H](NC(=O)c1[nH]cnc1C(=O)N[C@@H](C)c1ccccc1)C(=O)OCc1ccccc1` gave CSC inhib 0, MPTP block 0, Mdm2-MdmX inh 51*, SKKanGAS inh 75*, GRIN3A LBD mod -11, Beta cell apopt -1 and Mdm2-MdmX conf 21.
For Cc1ccccc1NC(=O)Nc1cccs1 the results were CSC inhib -3, MPTP block 4, Mdm2-MdmX inh 21, SKKanGAS inh 3, GRIN3A LBD mod -13 and Beta cell apopt -4.
CN(C)CCNC(=O)/C(=C/c1ccc(-c2cccc(Cl)c2)o1)NC(=O)c1ccccc1 was read as CSC inhib 3, MPTP block 0, Mdm2-MdmX inh 91*, SKKanGAS inh -1, GRIN3A LBD mod -1, Beta cell apopt 16, Mdm2-MdmX conf 61* and FLuc counter 45*.
`Cc1cc(OCCN2CCOCC2)ccc1Cl` gave CSC inhib 6, MPTP block -1, Mdm2-MdmX inh -4, SKKanGAS inh -3 and GRIN3A LBD mod 0.
For O=C(CN1CCCC1c1cccs1)Nc1cc(S(=O)(=O)N2CCCCC2)ccc1Cl (centres undefined) the results were MPTP block -1 and GRIN3A LBD mod -3.
For COc1ccc(C(CCN2CCCC2)c2c(OC)cc(OC)c3c(-c4ccccc4)cc(=O)oc23)cc1 (centres undefined) the results were CSC inhib 3, MPTP block 0, Mdm2-MdmX inh 38, SKKanGAS inh 20, GRIN3A LBD mod -4 and Beta cell apopt 4.
`Cc1cccc(N2CCN(C(=O)c3ccc4[nH]c(C)c(C)c4c3)CC2)c1C` gave CSC inhib 62, MPTP block 1, Mdm2-MdmX inh 60*, GRIN3A LBD mod -3, Beta cell apopt -4, Mdm2-MdmX conf 58* and FLuc counter 71*.
CCCn1c(=O)c(C(=O)NNS(=O)(=O)c2ccc(C)cc2)c(O)c2ccccc21 was read as CSC inhib 36, MPTP block 28, Mdm2-MdmX inh 51*, SKKanGAS inh inconclusive, GRIN3A LBD mod -5, Beta cell apopt 4, Mdm2-MdmX conf 30 and FLuc counter 85*.
Screening Cc1ccc(C(=O)N2CCN(c3ncnc4c3cnn4-c3ccccc3)CC2)cc1 returned CSC inhib -11, MPTP block 6, Mdm2-MdmX inh 82*, SKKanGAS inh 0, Beta cell apopt 6, Mdm2-MdmX conf 58* and FLuc counter 68*.
Screening O=C1C=C(Nc2ccccc2)c2ccccc2C1=O returned MPTP block 4, Mdm2-MdmX inh 53*, SKKanGAS inh 68*, GRIN3A LBD mod -2 and Mdm2-MdmX conf 30.
`COc1ccc(NC(=O)Cc2ccc(-c3ccccc3)cc2)cn1` gave CSC inhib 59, MPTP block 3, Mdm2-MdmX inh 52*, SKKanGAS inh 1, GRIN3A LBD mod 0, Beta cell apopt 5, Mdm2-MdmX conf 55* and FLuc counter 62*.
COC(=O)C1=C(C)NC(=S)NC1c1ccco1 (centres undefined) was read as CSC inhib -4, MPTP block 1, Mdm2-MdmX inh -14, SKKanGAS inh 3, GRIN3A LBD mod -1 and Beta cell apopt -3.
`CN(Cc1ccon1)Cc1cn(Cc2ccccc2)nc1-c1ccc2c(c1)OCO2` gave CSC inhib -6, MPTP block 0, Mdm2-MdmX inh 7, SKKanGAS inh -1, GRIN3A LBD mod -3 and Beta cell apopt -2.
`CC(=O)Nc1ccc(CNc2ncnc3ccc(-c4c(C)noc4C)cc23)cc1` gave CSC inhib 16, MPTP block 2, Mdm2-MdmX inh 88*, GRIN3A LBD mod 3, Beta cell apopt -38, Mdm2-MdmX conf 68* and FLuc counter 49*.
Screening COc1cc(NS(=O)(=O)c2c(C)[nH]c(C)c2C(=O)N2CCCC2)cc(OC)c1OC returned CSC inhib -8, MPTP block 0, Mdm2-MdmX inh 0, SKKanGAS inh -3, GRIN3A LBD mod 0 and Beta cell apopt -5.
For O=C(Nc1cccc(C(=O)O)c1)Nc1ccc2c(c1)OCO2 the results were CSC inhib 4, MPTP block 0, Mdm2-MdmX inh 54*, SKKanGAS inh 7, GRIN3A LBD mod 24*, Beta cell apopt -4, Mdm2-MdmX conf 63* and FLuc counter 50*.
